Laboratory results reported in PubChem BioAssay (NCATS).
Inconclusive results are not listed. A call without a number means that no potency is given here. The source made the active and inactive calls. The call rests on the fitted dose curve; in most records, active means well fitted curve in the direction sought with a large enough effect; inconclusive means small, poorly fitted or top-dose-only effect, or another doubt; inactive means no such curve, though single readings can be large; an effect the other way counts as inactive or inconclusive.

Columns and labels:
[1] = qHTS assay to identify small molecule inhibitors of chordoma cells - UCH-2 (AID 1259356); settings: UCH-2 chordoma viability, CellTiter-Glo ATP luminescence, 48 h; series mostly up to 46.1 µM; further: potency means the concentration at half of the fitted maximal effect
[2] = P-glycoprotein substrates identified in KB-8-5-11 adenocarcinoma cell line, qHTS therapeutic library screen (AID 1346987); settings: KB-8-5-11 (P-gp overexpressing) viability, CellTiter-Glo, 72 h; series mostly up to 44.5 µM; further: nearly all actives have a fitted effect of over 65% in size; further: potency means the concentration at half of the fitted maximal effect
In short: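 Human cervical adenocarcinoma KB-8-5-11 cells, selected in colchicine to over-express P-gp and assayed without it, were exposed for 72 h to titrated compounds. An ATP-based luminescent viability signal gave AC50.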

[3] = qHTS assay for cell viability of the p53RE-bla HCT-116 cell line (AID 743292); settings: p53RE-bla HCT-116 viability, ATP luminescence, 16 h; series mostly up to 95 µM; further: nearly all actives have a fitted effect of over 55% in size
In short: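 Intracellular ATP of p53RE-bla HCT-116 cells measured by luciferase luminescence following 16 h compound incubation at 37 C; DMSO-only wells served as vehicle controls.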

[4] = qHTS assay to identify small molecule inhibitors of chordoma cells - UCH-1 (AID 1259355); settings: UCH-1 chordoma viability, CellTiter-Glo, 48 h, combination; series mostly up to 46.1 µM; further: nearly all actives have a fitted effect of over 55% in size
In short: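 A 48hr growth-inhibition format: each drug tested at 15 concentrations together with added auranofin, camptothecin, doxorubicin, rubitecan and topotecan, with cell viability quantified as CellTiter-Glo luminescence.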

[5] = P-glycoprotein substrates identified in KB-3-1 adenocarcinoma cell line, qHTS therapeutic library screen (AID 1346986); settings: KB-3-1 parental cells viability, CellTiter-Glo, 72 h; series mostly up to 44.5 µM; further: nearly all actives have a fitted effect of over 60% in size
In short: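 Using luminescence to quantify ATP, parental and P-gp-overexpressing KB cells were compared after 72 h compound titration. KB-8-5-11 was also run with the P-gp inhibitor tariquidar.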

For `O=C1OC2(c3cc(Br)c(O)cc3Oc3c2cc(Br)c(O)[c]3[Hg])c2ccccc21` (stereo unspecified), the Potency [1] was “inactive” and the Potency [2] was “inactive”.

For `S=C=S`, the Potency [3] was “inactive”, the Potency [1] was “inactive” and the Potency [2] was “inactive”.

In the case of `COc1ccc2c3c1O[C@H]1C(=O)CC[C@H]4[C@@H](C2)N(C)CC[C@]314`, the Potency [1] is reported as “inactive” and the Potency [2] is reported as “inactive”.

In the case of `O=[N+]([O-])C(Br)(CO)CO`, the Potency [3] is reported as “inactive”, the Potency [1] is reported as “inactive” and the Potency [2] is reported as “inactive”.

For `[O]=[Cd]`, the Potency [3] was “inactive”, the Potency [1] was “inactive” and the Potency [2] was “inactive”.

In the case of `[H+].[H+].[Hg+2].[O-]B([O-])[O-].[c-]1ccccc1`, the Potency [1] is reported as 13 µM (active) and the Potency [2] is reported as 1.3 µM (active).

In the case of `[S]=[Sb](=[S])[S][Sb](=[S])=[S]`, the Potency [1] is reported as “inactive” and the Potency [2] is reported as “inactive”.

In the case of `ClC1=C(Cl)[C@]2(Cl)[C@@H]3[C@H]4C[C@H]([C@@H]5O[C@H]45)[C@@H]3[C@@]1(Cl)C2(Cl)Cl`, the Potency [1] is reported as “inactive” and the Potency [2] is reported as “inactive”.

For `CCOC(=O)/C=C(C)/C=C/C[C@@H](C)CCCC(C)C`, the Potency [1] was “inactive”.

In the case of `CC[C@H](C)[C@H]1O[C@]2(C=C[C@@H]1C)C[C@@H]1C[C@@H](C/C=C(\C)[C@@H](O[C@H]3C[C@H](OC)[C@@H](O[C@H]4C[C@H](OC)[C@@H](O)[C@H](C)O4)[C@H](C)O3)[C@@H](C)/C=C/C=C3\CO[C@@H]4[C@H](O)C(C)=C[C@@H](C(=O)O1)[C@]34O)O2`, the Potency [1] is reported as “inactive”.

For `C#CCN1CC(=O)N(COC(=O)C2C(C=C(C)C)C2(C)C)C1=O` (stereo unspecified), the Potency [3] was “inactive” and the Potency [4] was “inactive”.

For `CC(C)(C)c1cc(C(C)(C)C)c2c(c1)C(O)(C(F)(F)F)C(=O)O2` (stereo unspecified), the Potency [5] was “inactive” and the Potency [2] was “inactive”.

For `Oc1ccc2c3c1O[C@H]1[C@H](N(CCCl)CCCl)CC[C@@]4(O)[C@@H](C2)N(CC2CC2)CC[C@]314`, the outcome [5] was “inactive [at 9.29 µM]”.

With `COc1cc(C(=O)O[C@H]2[C@@H]3C=CO[C@@H](O[C@@H]4O[C@H](CO)[C@@H](O)[C@H](O)[C@H]4O)[C@@H]3[C@@]3(CO)O[C@@H]23)ccc1O` the Potency [5] was “inactive” and the Potency [2] was “inactive”.

With `CCCN1CCO[C@H]2c3cc(O)ccc3OC[C@@H]21` the Potency [5] was “inactive” and the Potency [2] was “inactive”.

For `COC(=O)C1(C)CCC(O)C2(C)c3c(O)cc(C(C)C)cc3C(O)C(OC(C)=O)C12` (stereo unspecified), the Potency [5] was “inactive” and the Potency [2] was “inactive”.

With `Cc1c(Cl)cccc1S(=O)(=O)Nc1nc(CC(=O)N2CCN(C)CC2)cs1` the Potency [5] was “inactive” and the Potency [2] was “inactive”.

In the case of `C=C[C@H]1[C@H](O[C@@H]2O[C@H](CO)[C@@H](O)[C@H](O)[C@H]2O)OC=C2C(=O)OCC[C@H]21`, the Potency [5] is reported as “inactive” and the Potency [2] is reported as “inactive”.

With `C[C@@H]1C(=O)O[C@H]2[C@H](O)[C@@]34[C@@H]5OC(=O)[C@@]3(O[C@@H]3OC(=O)[C@@H](O)[C@@]34[C@H](C(C)(C)C)[C@H]5O)[C@@]12O` the Potency [5] was “inactive” and the Potency [2] was “inactive”.

With `O=[N+]([O-])c1ccccc1` the Potency [3] was “inactive” and the Potency [1] was “inactive”.

For `CCC1NC(=O)C2C(Cl)C(Cl)CN2C(=O)C(C(C)O)NC(=O)CC(c2ccccc2)NC(=O)C(CO)NC1=O` (stereo unspecified), the Potency [5] was “inactive” and the Potency [2] was “inactive”.

For `C1=C2CCCN[C@H]2[C@@H]2C[C@H]1[C@H]1CCCCN1C2`, the Potency [5] was “inactive” and the Potency [2] was “inactive”.

With `CC1=CC2/C=C(\C)CCC(O)C3OC(C)(C)OC3CC(=O)OC23C(=O)NC(CC(C)C)C3C1C` (stereo unspecified) the Potency [5] was “inactive” and the Potency [2] was “inactive”.

With `C=CCN=C=S` the Potency [3] was “inactive” and the Potency [1] was “inactive”.

With `C=C(C)[C@H]1O[C@H]2CC[C@@]3(C)[C@@](O)(CC[C@H]4[C@@H]5OC(C)(C)[C@H]6C[C@@H]7C(=C)Cc8c(Cl)cc9[nH]c(c5c9c8[C@@]76O)[C@@]43C)[C@]23O[C@@H]3[C@H]1O` the Potency [5] was “inactive”.

For `C/C=C(\C)C(=O)O[C@H]1[C@H](OC(C)=O)[C@]2(CO)[C@H](O)[C@H](O)[C@]3(C)C(=CCC4[C@@]5(C)CC[C@H](O[C@@H]6O[C@H](C(=O)O)[C@@H](O)[C@H](O[C@@H]7OC[C@H](O)[C@H](O[C@@H]8OC[C@H](O)[C@H](O)[C@H]8O)[C@H]7O)[C@H]6O[C@@H]6O[C@H](CO)[C@@H](O)[C@H](O)[C@H]6O)C(C)(C)C5CC[C@]43C)[C@@H]2CC1(C)C` (stereo partly specified), the outcome [5] was “inactive [at 9.29 µM]” and the outcome [2] was “inactive [at 9.29 µM]”.

In the case of `C[C@H]1C(=O)O[C@H]2[C@H](O)[C@]34C5OC(=O)[C@]3(O[C@@H]3OC(=O)[C@H](O)C34[C@H](C(C)(C)C)[C@H]5O)C12O` (stereo partly specified), the Potency [5] is reported as “inactive” and the Potency [2] is reported as “inactive”.

In the case of `CCCCCOc1cc2c(cc1-c1cc(/C=C/C(=O)O)ccc1O)C(C)(C)CCC2(C)C`, the Potency [5] is reported as “inactive”.

With `CCCCCCn1c(=O)c(C(=O)Nc2ccc(C(=O)OCCC)cc2)c(O)c2ccccc21` the outcome [5] was “inactive [at 9.29 µM]” and the outcome [2] was “inactive [at 9.29 µM]”.

For `CC(C)(C)c1cc(O)ccc1O`, the Potency [3] was “inactive”, the Potency [1] was “inactive” and the Potency [2] was “inactive”.

For `CC1=C2C(=O)C3[C@@H](CC=C4C[C@@H](O)CC[C@@]43C)[C@@H]2CC[C@]12O[C@@H]1C[C@H](C)CN[C@H]1[C@H]2C` (stereo partly specified), the Potency [5] was “inactive” and the Potency [2] was “inactive”.
